Data taken from publication PMC12136788.
Changes are numbered by the printed parent chain. In all, about 24,000 sequences were measured (“enrichment r”: median about 0.99, highest 2% from about 3.7 on). Many of the other results were omitted from the sample, so the highest values are more common in it than they were.

T1: UNK ZnF1-3 (human, UniProt Q9C0B0 31-174)
T1 sequence: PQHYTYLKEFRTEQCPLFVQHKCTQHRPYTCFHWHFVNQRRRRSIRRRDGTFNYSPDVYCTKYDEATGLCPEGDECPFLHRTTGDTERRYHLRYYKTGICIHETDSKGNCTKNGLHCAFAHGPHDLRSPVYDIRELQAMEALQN

B1: chr2:160855017:160855018:-_ENSMUSG00000057133_ENSMUST00000039782|mus_mus|FALSE|FALSE (ssRNA)
RNA: GGGAGUUCUACAGUCCGACGAUCAUCCUUUUCCAGUUCUUCCAUUGUGGCCCAUUUACAAUGUAAAUAGGAAAAAUUUCUAUACUUAACGUAGAAAAGCUCUAGGUCGAAUGGAGGUUCUCCUGGGUGAACCUCCUGGACAGUCAACAGAGGAUUGAGCAUCA
B2: chr7:150915252:150915253:-_ENSG00000033050_ENST00000287844|hu_mus|FALSE|FALSE (ssRNA)
RNA: GGGAGUUCUACAGUCCGACGAUCCUUCCCUGCUCCAUUGGGUCCUACCAGAGCCACUCGUGUGUCAAGAUCAAUACCAAAUUCUAGAUUAUUGUAGAUGCAAGGCCCGUCUUUCGUAUAUUUGAAGCUCACGUUCUGCACCAUCAACAGAGGAUUGAGCAUCA
B3: chr2:78753848:78753849:+_ENSMUSG00000027011_ENSMUST00000028398|mus_mus|FALSE|FALSE (ssRNA)
RNA: GGGAGUUCUACAGUCCGACGAUCGUUAUCUCCUUUAGGCCCAGCACUGCAGUUAGGAGGAGGAUCAAGGGUUAUCUCUGCUAGCUCCUUCUGAAUUCUUUUAGCACUAGUGGAUAACUUAGCAGUCGUUUUGCUAGAGAGUUUCAACAGAGGAUUGAGCAUCA
B4: chr2:4828950:4828951:+_ENSMUSG00000026662_ENSMUST00000115019|mus_hu|motif|central (ssRNA)
RNA: GGGAGUUCUACAGUCCGACGAUCUAAAAUCUAGUUUUUCCCGAUAAAUUGUACUUUAGGCAAAACCCUCCCAACGCUUCGGAAAUAAUACUAAAAGGGGCAUCUGAUUAUACAAGAGCAAUUUAAAAAAUUAAAUAUUUAUUUCAACAGAGGAUUGAGCAUCA
B5: chr11:43534790:43534791:+_ENSMUSG00000044950_ENSMUST00000129229|mus_mus|FALSE|FALSE (ssRNA)
RNA: GGGAGUUCUACAGUCCGACGAUCUCUGAUUUUCUCAUGUGUUCUCCAUUCAUUAAACAAGAAAAAUUAAGGGGUUUCAUACUAUGUAUUUAGCAAAGACAAGGAAAUCUGAAAUCUCUGUUAAGAAUUCAUGUUCCAUGCACCCAACAGAGGAUUGAGCAUCA
B6: chr2:4828950:4828951:+_ENSMUSG00000026662_ENSMUST00000115019|mus_hu|FALSE|FALSE (ssRNA)
RNA: B4 RNA with G80U, G81A
B7: chr11:30747457:30747458:+_ENSMUSG00000040850_ENSMUST00000041231|mus_mus|motif|central (ssRNA)
RNA: GGGAGUUCUACAGUCCGACGAUCACCCUUAAAGAGGCAGAAACGCCGGGGACUAAACUUAUCUCUUCCUUUUCUGUCUUCGGAAGAUAGAAAUGUGAUUAACUGCUCAACAAACUUAGGAUCAGAAAAACGAUCAUAUAUAAUCAACAGAGGAUUGAGCAUCA
B8: chr1:39494447:39494448:+_ENSG00000168653_ENST00000372967|hu_mus|hu_hu_hu_mus_False|68_88 (ssRNA)
RNA: GGGAGUUCUACAGUCCGACGAUCGCACCGAGCGGCGUUCUUAUAGGGCUGUUCACCGCUUAGGAACGUCAACCAUCGGUCCAGGCUGAUGCCCAGCUUUUUCUGUAUGUCAAGGAAAGGCAUGGCUCUGCAGUGCCCUUGUCACAACAGAGGAUUGAGCAUCA
B9: chr14:76904540:76904541:+_ENSMUSG00000022010_ENSMUST00000022587|mus_hu|motif|central (ssRNA)
RNA: GGGAGUUCUACAGUCCGACGAUCAAAGAAAUUGAAAAAUGUCUCAGUUGGUAAACUCCUAGAUCCAUCGCCACUGGUCGGCACCAUUGGGAUUUCAUGCAAUUGCAGCCAAAAACACCCUCGUGGAAAAAAAGAGGGAACACCCAACAGAGGAUUGAGCAUCA
B10: chr10:1038518:1038519:+_ENSG00000107937_ENST00000545048|hu_hu|hu_hu_hu_mus_False|28_58 (ssRNA)
RNA: GGGAGUUCUACAGUCCGACGAUCCAGUCUGUCAUGGUAAUUCUGUUGAGUAAAUUUGACUUUUCUCAUAUAAAAAUGUCUAAUGCGAUGAAUUUGAUAAUGUUUAUGAAUAACGGUUGGAGUCUUUCGUUGAGUCUUGGAUAACAACAGAGGAUUGAGCAUCA
B11: chr7:90019461:90019462:+_ENSMUSG00000057706_ENSMUST00000082237|mus_mus|FALSE|FALSE (ssRNA)
RNA: GGGAGUUCUACAGUCCGACGAUCCGUCACAAUCGUGUGAUUAUUAAAAUAAUACAGUGUUCUUUGCCAUAAGGCCAUACUAAAAAUAAAAAGAUUUAACCCAGCUACAAAAAAGUUCACUGAACUUAAAUUAAAAUACUUGUACAACAGAGGAUUGAGCAUCA
B12: chr6:53132721:53132722:-_ENSG00000012660_ENST00000304434|hu_hu|FALSE|FALSE (ssRNA)
RNA: GGGAGUUCUACAGUCCGACGAUCUUACCUGUUUGACCACUGCCUCAAAUGUGUGAGAUGUGAUUUUAUGAUAAGCAGUCUAUUAUUUUUAAACAAGAGGUUCUAAACACAUCUUUAGAUUCUAAGCAGAAAGAAAUUACAAGUCAACAGAGGAUUGAGCAUCA
B13: chr15:88518400:88518401:-_ENSMUSG00000022387_ENSMUST00000109381|mus_hu|FALSE|FALSE (ssRNA)
RNA: GGGAGUUCUACAGUCCGACGAUCCCCGUCUUAUUAAAUAAGUGGUACUCUGUGUAAAGAGCAUGAUUUACAAAAUUAUUAAACAUUCAAAAGUCUUUAAGAAAAAGCUACAUAUCAAAGAAAGUGACGCCAGCAGCACGGCCUCAACAGAGGAUUGAGCAUCA
B14: chr11:120466956:120466957:+_ENSMUSG00000025135_ENSMUST00000093140|mus_mus|FALSE|FALSE (ssRNA)
RNA: GGGAGUUCUACAGUCCGACGAUCCAAGCAGAGGCCUCCAGCACGGCUCGGAACUGUAAUGAGUUUUACUUAUUGAAUAAAGUGUCAAUGUGAUGGGAAAACAAAACAGUCAGCAAAGCUCCUUUCAACCUUGUCCCAGCCAAACAACAGAGGAUUGAGCAUCA
B15: chr7:90019461:90019462:+_ENSMUSG00000057706_ENSMUST00000082237|mus_hu|FALSE|FALSE (ssRNA)
RNA: GGGAGUUCUACAGUCCGACGAUCCGUCACAAUUGUGUGAUUAUUAAAAUAAUACAGUGUUCUUUGCCAUAAGGCCAUACUAAAAUAAAAAGAUUUAACCCAGCUACAAAAAAGUUCACUGAACUUAAAUUAAAAUACUUGUAACAACAGAGGAUUGAGCAUCA
B16: chr15:88518400:88518401:-_ENSMUSG00000022387_ENSMUST00000109381|mus_mus|FALSE|FALSE (ssRNA)
RNA: GGGAGUUCUACAGUCCGACGAUCCCCGUCUUAUUAAAUAAGCGGUACUCUGUGUAAAGAGCAUGAUCUACAAAAUUAUUAAACAUUCAAAAGUCUUUAAAAAAAAAAAAAAACCCUACAGAUUAGAAUAAGUGAGGCCUCGGCCAACAGAGGAUUGAGCAUCA

biological target: T1, UNK ZnF1-3; assay: nsRBNS (natural sequence RNA bind-n-seq); RBNS binding buffer (assumed for nsRBNS): 25 mM Tris pH 7.5, 150 mM KCl, 3 mM MgCl2, 0.01% Triton X-100, 500 ug/ml BSA, 20 U/ml SUPERase-In, 4 C; UNK is unkempt and MSI1 is Musashi-1; names of the RNAs are library labels; protein concentration not given here; high values mean tight binding

| Binder | binding signal |
| --- | --- |
| B1 | 0.614 enrichment R |
| B2 | 1.41 enrichment R |
| B3 | 1.05 enrichment R |
| B4 | 4.08 enrichment R |
| B5 | 0.874 enrichment R |
| B6 | 6.73 enrichment R |
| B7 | 0.632 enrichment R |
| B8 | 0.613 enrichment R |
| B9 | 1.75 enrichment R |
| B10 | 1.2 enrichment R |
| B11 | 3.43 enrichment R |
| B12 | 1.61 enrichment R |
| B13 | 10 enrichment R |
| B14 | 1.39 enrichment R |
| B15 | 3.55 enrichment R |
| B16 | 6.27 enrichment R |
